Unmarked numbers belong to inactive results. Results filed as inconclusive are left out. The source made the active and inactive calls. Unless noted, calls follow the shape of the dose curve; as a rule, active = well fitted curve in the direction sought with a large enough effect in the repeat runs; inconclusive = weak or mixed curves; inactive = no such curve, though single readings can be large; an effect the other way counts as inactive or inconclusive.
Test system: not listed separately
Assay: qHTS assay to identify small molecule antagonists of the androgen receptor (AR) signaling pathway - cell viability counter screen (AID 743033; also: nearly all actives have a fitted effect of over 45% in size; also: potency is read from the fitted curve at half-maximal effect)
Settings: AR-bla HEK293 viability, CellTiter-Glo luminescence, 16 h; series mostly up to 58.5 µM; activity change, negative = cytotoxicity: at the top concentration
% is scaled to controls: 0 for no effect and ±100 for the full control effect.

First: O=C1C(Cl)C(CCl)CN1c1cccc(C(F)(F)F)c1 (configuration not stated)
Second: Cc1ccccc1CCl
The “activity change, negative = cytotoxicity” value of the first is lower: -3.66% for the first, 12.1% for the second.

Going from `OCCCBr` to `C=CC(=O)OCCCCO`, the “activity change, negative = cytotoxicity” value rises from -25.7% to 0.361%.

Going from `CC(C)=CCOc1c2occc2cc2ccc(=O)oc12` to `CCc1ccc(C(=O)NN(C(=O)c2cc(C)cc(C)c2)C(C)(C)C)cc1`, the “activity change, negative = cytotoxicity” value rises from -16.5% to -10.5%.

Compared with `Nc1ccc([N+](=O)[O-])cc1[N+](=O)[O-]`, `CCCN(CCC)c1c([N+](=O)[O-])cc(S(C)(=O)=O)cc1[N+](=O)[O-]` is lower in “activity change, negative = cytotoxicity” value: 0.657% for the first, -14.7% for the second.

First: CC(C)O.CC(C)O.OCCN(CCO)CCO.OCCN(CCO)CCO.[Ti]
Second: CC(C)N(CCC(C(N)=O)(c1ccccc1)c1ccccn1)C(C)C (configuration not stated)
The “activity change, negative = cytotoxicity” value of the first is lower: -6.5% for the first, 0.0336% for the second.

Compared with `Cc1c(F)c(F)c(COC(=O)C2C(/C=C(\Cl)C(F)(F)F)C2(C)C)c(F)c1F` (configuration not stated), `CCOC(=O)COc1cc(-c2nn(C)c(OC(F)F)c2Cl)c(F)cc1Cl` is higher in “activity change, negative = cytotoxicity” value: 0.476% for the first, 0.854% for the second.

Going from `c1ccoc1` to `Brc1ccc(Oc2ccccc2)cc1`, the “activity change, negative = cytotoxicity” value rises from 0.319% to 1.49%.

Going from `COc1cc(Cl)c(OC)cc1Cl` to `CCOP(=S)(Oc1ccc([N+](=O)[O-])cc1)c1ccccc1` (configuration not stated), the “activity change, negative = cytotoxicity” value falls from 0.852% to -6.68%.

Going from `CCCCCCCCCC(=O)O[C@H]1CC[C@H]2[C@@H]3CCC4=CC(=O)CC[C@@H]4[C@H]3CC[C@]12C` to `CC(=O)[C@H]1CC[C@H]2[C@@H]3CC[C@H]4C[C@](C)(O)CC[C@]4(C)[C@H]3CC[C@]12C`, the “activity change, negative = cytotoxicity” value falls from 12.8% to -8.46%.

First: O=C(O)c1ccccc1C(=O)Nc1cccc2ccccc12
Second: Nc1ccc(N=Nc2ccc(-c3ccc(N=Nc4c(S(=O)(=O)O)cc5cc(S(=O)(=O)O)c(N=Nc6ccccc6)c(O)c5c4N)cc3)cc2)c(N)c1
The “activity change, negative = cytotoxicity” value of the first is lower: -2.05% for the first, -1.05% for the second.

Going from `N#C/C(N)=C(/N)C#N` to `COC(N)=O`, the “activity change, negative = cytotoxicity” value falls from 3.97% to 0.67%.

Compared with `CC(C)(CCl)C(=O)Cl`, `CCCCNP(N)(N)=S` is higher in “activity change, negative = cytotoxicity” value: -24.3% for the first, 0.785% for the second.

For `NCCCNCCCN`, the Potency was 49.7 µM (active).
For `CCOP(=S)(OCC)Oc1nc(Cl)c(Cl)cc1Cl`, the Potency was “inactive”.

With `CO[C@@H]1[C@H](OC(=O)NC(=O)CCl)CC[C@]2(CO2)[C@H]1[C@@]1(C)O[C@@H]1CC=C(C)C` the “activity change, negative = cytotoxicity” value was -0.518% [at 27 µM].

Compared with `C=CCCl`, `CCOC(=O)C(Cl)C(C)=O` (configuration not stated) is lower in “activity change, negative = cytotoxicity” value: 5.46% [at 78.9 µM] for the first, -1.21% [at 78.9 µM] for the second.

First: O=C(CBr)c1ccccc1
Second: NNC(=O)c1cccnc1
The “activity change, negative = cytotoxicity” value of the first is higher: -3.6% [at 78.9 µM] for the first, -9.33% [at 78.9 µM] for the second.

First: Cc1cc(=O)[nH]o1
Second: CCOS(C)(=O)=O
The “activity change, negative = cytotoxicity” value of the first is lower: -28.3% [at 78.9 µM] for the first, 9.11% [at 78.9 µM] for the second.

With `O=NN1CCNCC1` the “activity change, negative = cytotoxicity” value was -2.77% [at 78.9 µM].

Target: Androgen receptor (Homo sapiens) (UniProt P10275)
Assay: qHTS assay to identify small molecule agonists of the androgen receptor (AR) signaling pathway (AID 743036; active = well fitted activation curve with a large enough effect in the signal ratio in the repeat runs, with a control signal flat, not every such curve was filed as active; the % refers to the signal ratio)
Settings: HEK293 AR-UAS-bla GripTite, beta-lactamase FRET ratio, 16 h; series mostly up to 62.4 µM; activation: at the top concentration
Method in brief: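 Activation was read as beta-lactamase FRET signal from LiveBLAzer B/G substrate, added for 2 h at room temperature. Before that, GeneBLAzer AR-UAS-bla GripTite (HEK293) cells had 16 h compound exposure at 37C.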

Sequence of Androgen receptor (Homo sapiens) (P10275 whole entry, looked up): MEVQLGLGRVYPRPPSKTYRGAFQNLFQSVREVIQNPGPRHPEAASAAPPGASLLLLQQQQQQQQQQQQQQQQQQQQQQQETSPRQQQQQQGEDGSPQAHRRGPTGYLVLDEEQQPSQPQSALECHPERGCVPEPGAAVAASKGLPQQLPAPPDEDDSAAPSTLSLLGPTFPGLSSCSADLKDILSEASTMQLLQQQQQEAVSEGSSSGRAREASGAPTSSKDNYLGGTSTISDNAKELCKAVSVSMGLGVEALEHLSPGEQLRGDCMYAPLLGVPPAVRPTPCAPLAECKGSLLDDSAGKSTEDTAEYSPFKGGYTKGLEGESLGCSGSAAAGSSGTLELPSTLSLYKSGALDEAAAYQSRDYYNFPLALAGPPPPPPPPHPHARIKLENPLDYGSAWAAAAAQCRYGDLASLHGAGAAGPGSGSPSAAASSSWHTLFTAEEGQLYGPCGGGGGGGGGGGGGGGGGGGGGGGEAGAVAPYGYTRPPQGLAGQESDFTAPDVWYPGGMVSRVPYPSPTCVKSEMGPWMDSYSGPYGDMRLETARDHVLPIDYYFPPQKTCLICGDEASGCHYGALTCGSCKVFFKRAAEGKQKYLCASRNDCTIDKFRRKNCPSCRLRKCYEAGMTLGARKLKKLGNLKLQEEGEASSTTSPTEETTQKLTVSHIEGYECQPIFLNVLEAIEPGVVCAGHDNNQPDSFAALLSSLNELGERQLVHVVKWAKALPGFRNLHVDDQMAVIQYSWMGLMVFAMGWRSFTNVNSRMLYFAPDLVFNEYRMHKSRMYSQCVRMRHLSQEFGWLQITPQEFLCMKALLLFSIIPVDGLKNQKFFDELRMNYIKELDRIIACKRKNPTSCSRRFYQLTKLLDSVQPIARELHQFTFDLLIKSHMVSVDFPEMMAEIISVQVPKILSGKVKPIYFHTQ

Compared with `O=C1C(Cl)C(CCl)CN1c1cccc(C(F)(F)F)c1` (configuration not stated), `CC(C)=CCOc1c2occc2cc2ccc(=O)oc12` is lower in “activation” value: 18.5% for the first, -15.4% for the second.

In the case of `CCOP(=S)(OCC)Oc1nc(Cl)c(Cl)cc1Cl`, the “activation” value is reported as -11.6%.

In the case of `Cc1cc(=O)[nH]o1`, the “activation” value is reported as -11% [at 79.1 µM].

Target: Androgen receptor (Homo sapiens) (UniProt P10275)
Assay: qHTS assay to identify small molecule agonists of the androgen receptor (AR) signaling pathway using the MDA cell line (AID 743040; also: nearly all actives have a fitted effect of over 20% in size)
Settings: MDA-kb2 AR-luc cells, MMTV luciferase, 16 h; series mostly up to 70.3 µM; activity change: at the top concentration
Method in brief: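 Testing was done with the MDA-kb2 AR-luc line, a human breast carcinoma stably transfected with MMTV-luciferase containing AR and GR response elements. Cells were exposed 16 h at 37C before ONE-Glo luminescence detection.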

Compared with `O=C1C(Cl)C(CCl)CN1c1cccc(C(F)(F)F)c1` (configuration not stated), `Nc1ccc([N+](=O)[O-])cc1[N+](=O)[O-]` is lower in “activity change” value: 0.261% for the first, -0.0388% for the second.

Compared with `CC(C)=CCOc1c2occc2cc2ccc(=O)oc12`, `CCOC(=O)COc1cc(-c2nn(C)c(OC(F)F)c2Cl)c(F)cc1Cl` is lower in “activity change” value: 0.367% for the first, 0.103% for the second.

For `NCCCNCCCN`, the “activity change” value was -5.03% [at 95 µM, hits give high values].
For `CO[C@@H]1[C@H](OC(=O)NC(=O)CCl)CC[C@]2(CO2)[C@H]1[C@@]1(C)O[C@@H]1CC=C(C)C`, the “activity change” value was -3.13% [at 32.5 µM, hits give high values].
In the case of `Cc1cc(=O)[nH]o1`, the “activity change” value is reported as 1.43% [at 95 µM, hits give high values].

In the case of `CCOP(=S)(OCC)Oc1nc(Cl)c(Cl)cc1Cl`, the Potency is reported as “inactive”.

Test system: not listed separately
Assay: qHTS assay to identify small molecule antagonists of the androgen receptor (AR) signaling pathway using the MDA cell line - cell viability counter screen (AID 743041; also: nearly all actives have a fitted effect of over 45% in size)
Settings: MDA-kb2 viability, CellTiter-Fluor, 16 h, cells co-treated with R1881 androgen agonist; series mostly up to 70.3 µM; viability change, negative = cytotoxic: at the top concentration
Method in brief: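 Compound exposure lasted 16 h at 37C in MDA-kb2 AR-luc cells stimulated with R1881. Protease-based CellTiter-Fluor reagent was applied for the final 30 min and fluorescence measured.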

First: O=C1C(Cl)C(CCl)CN1c1cccc(C(F)(F)F)c1 (configuration not stated)
Second: Cc1ccccc1CCl
The “viability change, negative = cytotoxic” value of the first is lower: -9.64% for the first, -1.39% for the second.

Going from `OCCCBr` to `C=CC(=O)OCCCCO`, the “viability change, negative = cytotoxic” value rises from -19.2% to -1.97%.

First: CC(C)=CCOc1c2occc2cc2ccc(=O)oc12
Second: CCc1ccc(C(=O)NN(C(=O)c2cc(C)cc(C)c2)C(C)(C)C)cc1
The “viability change, negative = cytotoxic” value of the first is lower: 9.17% for the first, 16.1% for the second.

Going from `CC(C)O.CC(C)O.OCCN(CCO)CCO.OCCN(CCO)CCO.[Ti]` to `CC(C)N(CCC(C(N)=O)(c1ccccc1)c1ccccn1)C(C)C` (configuration not stated), the “viability change, negative = cytotoxic” value rises from 0.0934% to 10.7%.

Compared with `c1ccoc1`, `CCOP(=S)(Oc1ccc([N+](=O)[O-])cc1)c1ccccc1` (configuration not stated) is higher in “viability change, negative = cytotoxic” value: 6.7% for the first, 7.06% for the second.

Compared with `COc1cc(Cl)c(OC)cc1Cl`, `CCOC(=O)COc1cc(-c2nn(C)c(OC(F)F)c2Cl)c(F)cc1Cl` is lower in “viability change, negative = cytotoxic” value: 2.47% for the first, -2.32% for the second.

Going from `CCCCCCCCCC(=O)O[C@H]1CC[C@H]2[C@@H]3CCC4=CC(=O)CC[C@@H]4[C@H]3CC[C@]12C` to `CC(=O)[C@H]1CC[C@H]2[C@@H]3CC[C@H]4C[C@](C)(O)CC[C@]4(C)[C@H]3CC[C@]12C`, the “viability change, negative = cytotoxic” value rises from -1.58% to 5.71%.

First: O=C(O)c1ccccc1C(=O)Nc1cccc2ccccc12
Second: Nc1ccc(N=Nc2ccc(-c3ccc(N=Nc4c(S(=O)(=O)O)cc5cc(S(=O)(=O)O)c(N=Nc6ccccc6)c(O)c5c4N)cc3)cc2)c(N)c1
The “viability change, negative = cytotoxic” value of the first is lower: -0.477% for the first, 7.69% for the second.

First: CCCN(CCC)c1c([N+](=O)[O-])cc(S(C)(=O)=O)cc1[N+](=O)[O-]
Second: CCCCNP(N)(N)=S
The “viability change, negative = cytotoxic” value of the first is lower: 0.0172% for the first, 4.48% for the second.

Compared with `N#C/C(N)=C(/N)C#N`, `COC(N)=O` is lower in “viability change, negative = cytotoxic” value: 3.06% for the first, -1.81% for the second.

With `CC(C)(CCl)C(=O)Cl` the “viability change, negative = cytotoxic” value was 4.76%.

In the case of `CCOP(=S)(OCC)Oc1nc(Cl)c(Cl)cc1Cl`, the Potency is reported as “inactive”.
With `Brc1ccc(Oc2ccccc2)cc1` the Potency was “inactive”.

For `CO[C@@H]1[C@H](OC(=O)NC(=O)CCl)CC[C@]2(CO2)[C@H]1[C@@]1(C)O[C@@H]1CC=C(C)C`, the “viability change, negative = cytotoxic” value was -24.7% [at 32.5 µM].

Going from `C=CCCl` to `CCOC(=O)C(Cl)C(C)=O` (configuration not stated), the “viability change, negative = cytotoxic” value falls from 5.31% [at 95 µM] to 0.0783% [at 95 µM].

Compared with `O=C(CBr)c1ccccc1`, `NNC(=O)c1cccnc1` is higher in “viability change, negative = cytotoxic” value: -1.13% [at 95 µM] for the first, -0.187% [at 95 µM] for the second.

Going from `Cc1cc(=O)[nH]o1` to `CCOS(C)(=O)=O`, the “viability change, negative = cytotoxic” value rises from -3.23% [at 95 µM] to 5.73% [at 95 µM].

For `O=NN1CCNCC1`, the “viability change, negative = cytotoxic” value was 9.06% [at 95 µM].

From PubChem BioAssay (Tox21)
